Among the data in the OligoGym collection are sensor-assay potency score (higher = more potent) values, retold here.
Note: reference of the scale not given here.

The first assay has as its target IFNA17. Put plainly: pooled miR-30 sensor sort-seq; sequence = guide strand. The conditions noted are these: shRNA.
In the case of TTGCTGGTAAAGTTCAGTGGAA, the sensor-assay potency score (higher = more potent) is -0.731. TATTTTTTGCAAGTTTGTTGAA: the sensor-assay potency score (higher = more potent) is -0.556. Turning to TCTTCTGGAACTGGTTGCCATC, the sensor-assay potency score (higher = more potent) is -1.69. Same read-out and setting: as for TCTTCCATCCCAACCTCCTGTA, the figure is -0.396; as for TGTATTTCTTCTCTGTTAGATA, -1.15. Regarding TTCTCTGTTAGATAAAGAGTGA, the sensor-assay potency score (higher = more potent) was -0.598. For TTCCAGGTTATTCAGTTGCTGG, the sensor-assay potency score (higher = more potent) was -1.21. On the same count and under the same terms, as for TATCACACATGCTTCCAGGTTA, the figure is 0.103. With TAGAGAACAGATGGATTTGTAG, the sensor-assay potency score (higher = more potent) was -0.448.

As to TCTGAGGCAGATCACAGCCTAG, the sensor-assay potency score (higher = more potent) is -1.69.

The next assay has as its target IFT52. Described as above. The settings on record: shRNA.
The sequence TGAATCTTCCAATTACTCCGAA gave a sensor-assay potency score (higher = more potent) of 0.152.

Regarding TTCTTCAGTACACTTATTGGTA, the sensor-assay potency score (higher = more potent) is -0.369. The same measure, in the same setting: with TTTGGCATCCTGTTGGTCCTTT the figure was 0.0621; with ATATTGATCACTGAACATGTGA, -0.0473; with TATTCTTCTAGTAAAAAGTTAA, -1.44.

On to TTAATATTGGTGTCAAATCTGG, for which the sensor-assay potency score (higher = more potent) is -0.514. The same measure, in the same setting: as for TGAACATGTGACATGAACCAAG, the figure is -0.609.
